The text below walks through data of PubChem BioAssay.

For part of these data: Measured potencies and affinities stand elsewhere. Active and inactive are the calls of the source.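 How the source made its calls, unless noted: active means fitted half-maximal concentration within the tested range, moderate curve steepness, significant signal drop, and little compound fluorescence or bead-linkage interference; inactive means the rest.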

The target in assay [1] is Cell division control protein 42 homolog (Homo sapiens) (UniProt P60953). As to the kind of experiment: inhibition of fluorescent GTP binding to constitutively active Cdc42 – biochemical, multiplex bead flow cytometry, Bodipy-FL-GTP, dose response (AID 1333;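 active means fitted half-maximal concentration within the tested dose range, moderate curve steepness, a statistically real signal drop, and little compound fluorescence or tag-binding interference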). In general terms: In flow cytometry, cells or beads pass a laser one at a time.
The target is the same in assay [2]. As to the kind of experiment: inhibition of fluorescent GTP binding to wildtype Cdc42 – biochemical, multiplex bead flow cytometry, Bodipy-FL-GTP, dose response (AID 1334). The settings on record: bead-based flow cytometry, Bodipy-FL-GTP binding to GST-Cdc42; at 100 µM (top of the series) unless noted.
Assay [3] deals with GTPase HRas (Homo sapiens) (UniProt P01112). In words: Ras wt fluorescent GTP loading blockade – biochemical, wildtype, multiplex bead flow cytometry, dose response (AID 1335;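 active means fitted half-maximal concentration within 10 nM to 100 µM, steepness 0.5 to 2, significant signal drop, low assay interference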). The settings on record: bead-based flow cytometry, Bodipy-GTP binding to GST-Ras; at 100 µM (top of the series) unless noted.
Assay [4] concerns Ras-related protein Rab-7a (dog), GTP binding. In words: blockers of fluorescent GTP binding to Rab7 – biochemical, wildtype, multiplex bead flow cytometry, dose response (AID 1336; call rule not given here).
Assay [5] concerns the target Ras-related C3 botulinum toxin substrate 1 (Homo sapiens) (UniProt P63000). In words: inhibition of wildtype Rac1 nucleotide loading – biochemical, multiplex bead flow cytometry, dose response (AID 1340;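 active means dose curve with midpoint inside tested range, moderate steepness, plateau gap beyond fit error, low compound glow and bead-link interference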). The settings on record: GST-Rac1 beads, Bodipy-FL-GTP binding; at 100 µM (top of the series) unless noted.
The target in assay [6] is GTPase HRas (Homo sapiens) (UniProt P01112). As to the kind of experiment: blockade of GTP loading onto mutant Ras – biochemical, activated mutant, multiplex bead flow cytometry, dose response (AID 1341;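 active means dose-response curve with midpoint inside the tested range, moderate steepness, significant amplitude and little compound fluorescence or bead-attachment interference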;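 further: GST-tagged constitutively activated Ras mutant immobilized on beads and multiplexed with other GTPases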).

Chain of Cell division control protein 42 homolog (Homo sapiens) (P60953 whole entry, looked up): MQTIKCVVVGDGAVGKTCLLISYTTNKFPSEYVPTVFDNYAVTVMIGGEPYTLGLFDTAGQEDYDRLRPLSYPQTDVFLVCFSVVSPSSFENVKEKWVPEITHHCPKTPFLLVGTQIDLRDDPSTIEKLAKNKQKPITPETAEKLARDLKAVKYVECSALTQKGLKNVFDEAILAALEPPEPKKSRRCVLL
Chain of GTPase HRas (Homo sapiens) (P01112 whole entry, looked up): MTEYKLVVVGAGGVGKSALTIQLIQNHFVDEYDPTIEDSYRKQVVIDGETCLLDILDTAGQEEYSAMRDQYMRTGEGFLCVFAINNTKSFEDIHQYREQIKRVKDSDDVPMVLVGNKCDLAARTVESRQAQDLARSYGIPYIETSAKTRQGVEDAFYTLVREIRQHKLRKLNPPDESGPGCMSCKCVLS

`COc1cc2[nH]c(=S)nc(NCc3ccccn3)c2cc1OC`: the call in assay [1], in assay [4] and in assay [6] was inactive. In addition, in assay [2], the fluorescence, percent of control (lower = inhibition) came out at 31.9%. The GTP binding, percent of control in assay [3] amounted to 71.7%. In assay [5], this compound yielded a GTP binding signal, raw median fluorescence (lower = inhibition) (MCF (arbitrary fluorescence units)) of 176.

As to `COc1cc(/C=N/Nc2ncnc3sc4c(c23)CCC4)ccc1O`, the compound was called inactive in assay [1], in assay [4] and in assay [6]. In addition, in assay [2], the fluorescence, percent of control (lower = inhibition) is 33.9%. In addition, in assay [3], the GTP binding, percent of control worked out at 48.1%. In addition, in assay [5], the GTP binding signal, raw median fluorescence (lower = inhibition) (MCF (arbitrary fluorescence units)) amounted to 126.

Regarding `O=C1CS/C(=N/N=C2C3CC4CC(C3)CC2C4)N1`, the compound was called inactive in assay [1], in assay [4] and in assay [6]. The fluorescence, percent of control (lower = inhibition) in assay [2] came to 48.5%. This compound came in with a GTP binding, percent of control in assay [3] of 68.2%. Further, the GTP binding signal, raw median fluorescence (lower = inhibition) (MCF (arbitrary fluorescence units)) in assay [5] worked out at 214.

Turning to `N#C/C(=C/c1ccc(O)c([N+](=O)[O-])c1)C(=O)Nc1ccccc1`, the result in assay [1], in assay [4] and in assay [6] was inactive. Also, the fluorescence, percent of control (lower = inhibition) in assay [2] came to 31.5%. The GTP binding, percent of control in assay [3] came out at 77.4%. In assay [5], this compound came in with a GTP binding signal, raw median fluorescence (lower = inhibition) (MCF (arbitrary fluorescence units)) of 193.

Turning to `CCN(CC)c1ccc(/C=c2\sc3nnc(-c4ccccc4Cl)n3c2=O)cc1`, the call in assay [1], in assay [4] and in assay [6] was inactive. Besides, the fluorescence, percent of control (lower = inhibition) in assay [2] was 117%. In assay [3], this compound yielded a GTP binding, percent of control of 128%. Further, in assay [5], the GTP binding signal, raw median fluorescence (lower = inhibition) (MCF (arbitrary fluorescence units)) came to 225.

Turning to `Cn1nnc(NC(=S)NC(=O)c2ccc(-c3ccc(Br)cc3)o2)n1`, the outcome in assay [1], in assay [4] and in assay [6] was inactive. Also, the fluorescence, percent of control (lower = inhibition) in assay [2] was 30.7%. This compound also came in with a GTP binding, percent of control in assay [3] of 75.4%. Further, the GTP binding signal, raw median fluorescence (lower = inhibition) (MCF (arbitrary fluorescence units)) in assay [5] is 132.

As to `CCCN1C(=O)/C(=C\C=C2/Sc3ccccc3N2CC)SC1=S`, the compound was classed as inactive in assay [1], in assay [4] and in assay [6]. For the same compound, the fluorescence, percent of control (lower = inhibition) in assay [2] is 34.7%. The compound further registered a GTP binding, percent of control in assay [3] of 57.8%. In assay [5], this compound showed a GTP binding signal, raw median fluorescence (lower = inhibition) (MCF (arbitrary fluorescence units)) of 181.

As to `CC(=O)Nc1ccc(Nc2ccc3c4c(cc(=O)n3C)-c3ccccc3C(=O)c24)cc1`, the compound was classed as inactive in assay [1], in assay [4] and in assay [6]. The fluorescence, percent of control (lower = inhibition) in assay [2] turned out to be 34.8%. Further, the GTP binding, percent of control in assay [3] amounted to 80.5%. This compound registered a GTP binding signal, raw median fluorescence (lower = inhibition) (MCF (arbitrary fluorescence units)) in assay [5] of 205.

As to `O=C(N/N=C(\c1ccccc1)c1ccccn1)c1cccc([N+](=O)[O-])c1`, the call in assay [1], in assay [4] and in assay [6] was inactive. The fluorescence, percent of control (lower = inhibition) in assay [2] is 31.4%. In assay [3], the GTP binding, percent of control stood at 68.7%. The compound also gave a GTP binding signal, raw median fluorescence (lower = inhibition) (MCF (arbitrary fluorescence units)) in assay [5] of 143.

For `CC(C)CCNC(=O)CN(CCN1CCOCC1)C(=O)Cn1nnc(-c2ccc(F)cc2)n1`, the outcome in assay [1], in assay [4] and in assay [6] was inactive. In addition, the fluorescence, percent of control (lower = inhibition) in assay [2] is 97.1%. The compound also displayed a GTP binding, percent of control in assay [3] of 162%. The compound also came in with a GTP binding signal, raw median fluorescence (lower = inhibition) (MCF (arbitrary fluorescence units)) in assay [5] of 188.

With `Cc1ccc(OCc2ccccc2C)c(C(=O)O)c1`, the outcome in assay [1], in assay [4] and in assay [6] was inactive. Also, in assay [2], the fluorescence, percent of control (lower = inhibition) stood at 58.3%. Moreover, the GTP binding, percent of control in assay [3] came to 207%. Besides, the GTP binding signal, raw median fluorescence (lower = inhibition) (MCF (arbitrary fluorescence units)) in assay [5] was 54.4.

Consider `O=c1c2ccc([N+](=O)[O-])cc2ncn1Cc1ccccc1C(F)(F)F`, for which the outcome in assay [1], in assay [4] and in assay [6] was inactive. Besides, in assay [2], the fluorescence, percent of control (lower = inhibition) worked out at 34.8%. In assay [3], this compound gave a GTP binding, percent of control of 72.7%. The compound further gave a GTP binding signal, raw median fluorescence (lower = inhibition) (MCF (arbitrary fluorescence units)) in assay [5] of 141.

For `Cc1ccc(C(=O)OCc2nnc(-c3ccc(Br)cc3)o2)cc1`, the result in assay [1], in assay [4] and in assay [6] was inactive. Further, the fluorescence, percent of control (lower = inhibition) in assay [2] came out at 31.8%. This compound also had a GTP binding, percent of control in assay [3] of 78.1%. This compound also returned a GTP binding signal, raw median fluorescence (lower = inhibition) (MCF (arbitrary fluorescence units)) in assay [5] of 241.

On to `CC(C)NC(=O)C12CC3CC(C1)CC(n1cnc(Cl)n1)(C3)C2`, for which the compound was classed as inactive in assay [1], in assay [4] and in assay [6]. Further, the fluorescence, percent of control (lower = inhibition) in assay [2] was 41.5%. In assay [3], this compound gave a GTP binding, percent of control of 89.6%. Further, the GTP binding signal, raw median fluorescence (lower = inhibition) (MCF (arbitrary fluorescence units)) in assay [5] worked out at 319.

Regarding `CN(/N=C/c1ccncc1)C1=NS(=O)(=O)c2ccccc21`, the call in assay [1], in assay [4] and in assay [6] was inactive. Besides, the fluorescence, percent of control (lower = inhibition) in assay [2] is 53.9%. Also, the GTP binding, percent of control in assay [3] stood at 32.4%. Moreover, the GTP binding signal, raw median fluorescence (lower = inhibition) (MCF (arbitrary fluorescence units)) in assay [5] is 181.
